# Values without a mark were called inactive. The list shows a part of the results. Activity calls are given as the source filed them.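 Rule for the calls, unless noted: active = inhibition above the primary screen's cutoff, its mean inhibition plus 3 SD (cut at about 35% in these data); inactive = the rest.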
# Columns and labels:
# [1] = molecular target: Protein phosphatase methylesterase 1 (Homo sapiens) (UniProt Q9Y570); assay: PME-1 inhibitor activity retest, confirmation, biochemical, fluorescence polarization, FP-Rh probe, triplicate (AID 2171;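 active = inhibition above the hit cutoff set in the earlier primary screen, cut at about 27% in these data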;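 note: 0% = enzyme with DMSO and 100% = wells lacking PME-1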); settings: recombinant PME-1, FP-Rh probe fluorescence polarization; at 5.9 µM; hits give high values
# [2] = molecular target: Nuclear receptor coactivator 3 (Homo sapiens) (UniProt Q9Y6Q9); assay: SRC3 coactivator transcriptional activity inhibitors, confirmation, cell-based, luminescence, quadruplicate (AID 588792;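 active = mean inhibition over 43.08%, the solvent-only control mean plus 3 SD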;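 note: 0% = DMSO treated cells and 100% = gossypol at 36 µM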); settings: HEK293 GAL4-SRC3 luciferase reporter, at 3.6 µM, hits give high values
# [3] = tested on: transactivating tegument protein VP16 (Human herpesvirus 1), Gal4-VP16 luciferase reporter; assay: VP16 transactivation inhibitors, counter-screen for SRC3 inhibitor project, cell-based, luminescence, high throughput (AID 588794; in the data active = inhibition above about 30%); settings: mammalian cells, VP16-driven luciferase reporter luminescence; at 3.6 µM; hits give high values
# [4] = VP16 transactivation inhibitors, counter-screen for SRC1 inhibitor project, cell-based, luminescence, high throughput (AID 588824; in the data active = inhibition above about 25%); settings: cell-based VP16 transactivation luciferase luminescence; at 3.6 µM; hits give high values
# [5] = tested on: transactivating tegument protein VP16 (Human herpesvirus 1); assay: VP16 transactivation reporter inhibitors, counter-screen for SRC2 inhibitor project, cell-based, luminescence, single concentration (AID 652007; in the data active = inhibition above about 36%); settings: cell-based VP16 transactivation luciferase reporter, at 8.9 µM, hits give high values
# [6] = molecular target: Nuclear receptor coactivator 2 (Homo sapiens) (UniProt Q15596); assay: SRC2 coactivator transcriptional activity inhibitors, confirmation, cell-based, luminescence, HEK293, triplicate (AID 652008;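 active = mean inhibition above 46.5%, the solvent-only control mean plus 3 SD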;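 note: 0% = DMSO-treated cells and 100% = Gossypol at 36 µM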); settings: HEK293 GAL4-SRC2 luciferase reporter, at 8.9 µM, hits give high values
# [7] = StAR promoter reporter inhibitors, counter-screen for LRH-1 inverse agonist project, cell-based, luminescence, high throughput (AID 651611; in the data active = inhibition above about 28%); settings: StAR promoter luciferase reporter counterscreen, at 3.6 µM, hits give high values
# [8] = molecular target: Nuclear receptor subfamily 5 group A member 2 (Homo sapiens) (UniProt O00482); assay: LRH-1 (NR5A2) inverse agonists, retest, confirmation, cell-based, luminescence (AID 651613; in the data active = inhibition above about 42%;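 note: HEK293T cells co-transfected with LRH-1 and StAR promoter luciferase reporter; 0% = vehicle wells and 100% = parental cells lacking receptor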); settings: cell-based LRH-1 luciferase reporter, inverse agonism; at 3.6 µM; hits give high values
# [9] = molecular target: Steroidogenic factor 1 (Homo sapiens) (UniProt Q13285); assay: SF1 (NR5A1) inverse agonists, counter-screen for LRH-1 inverse agonist project, cell-based, luminescence, high throughput (AID 651614; in the data active = inhibition above about 44%;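 note: cells cotransfected with StAR promoter reporter and SF1 expression vector; 0% = vehicle on cells with receptor and 100% = vehicle on cells lacking receptor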); settings: cell-based SF1 luciferase reporter, at 3.6 µM, hits give high values
# [10] = VP16 transactivation reporter inhibitors, counter-screen for LRH-1 inverse agonist project, cell-based, luminescence, high throughput (AID 651615; in the data active = inhibition above about 33%); settings: Gal4-VP16 luciferase reporter cells, at 3.6 µM, hits give high values
# [11] = molecular target: Nuclear receptor coactivator 1 (Homo sapiens) (UniProt Q15788); assay: SRC1 coactivator transcriptional activity inhibitors, confirmation, cell-based, luminescence, quadruplicate (AID 588820;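 active = mean inhibition above 46.68%, the untreated control wells mean plus 3 SD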;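 note: 0% = DMSO wells and 100% = gossypol 36 µM treated wells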); settings: HEK293 GAL4-SRC1 luciferase reporter, at 3.6 µM, hits give high values
# [12] = molecular target: Glutathione S-transferase omega-1 (Homo sapiens) (UniProt P78417); assay: GSTO1 inhibitor hit confirmation, counter-screen for RBBP9 inhibitor project, biochemical, fluorescence polarization, triplicate (AID 2176); settings: recombinant GSTO1, probe fluorescence polarization; at 5.96 µM; hits give high values;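 note: loss of polarization as inhibitors block binding of rhodamine sulfonate ester activity probe; 0% = GSTO1 with DMSO and 100% = wells lacking GSTO1 enzyme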
# [13] = growth loss of phage-infected E. coli expressing H. pylori AddAB, confirmation, AddAB inhibitor project, absorbance, E. coli V3065, T4 phage, triplicate (AID 488942;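 active = mean inhibition above a set limit taken from the earlier primary screen, cut at about 13% in these data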;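 note: higher means less bacterial growth since AddAB block lets phage replicate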); settings: OD, at 11.9 µM, hits give high values, T4 phage with gene 2 nonsense mutations
# [14] = growth loss of RecBCD+ E. coli with mutant T4 phage, counter-screen for AddAB inhibitor project, absorbance, V66 E. coli (AID 488955;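 active = mean inhibition above the mean of solvent-only control wells plus 3 SD, cut at about 4% in these data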;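 note: optical density read after an 18 h incubation at 37 °C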); settings: OD growth, at 11.9 µM, hits give high values
# [15] = bacterial viability inhibition counter-screen, confirmation, counter-screen for AddAB inhibitor project, absorbance (AID 488956; in the data active = inhibition above about 25%); settings: absorbance (AddAB counterscreen), at 11.9 µM, hits give high values
# [16] = molecular target: Platelet-activating factor acetylhydrolase IB subunit alpha1 (Homo sapiens) (UniProt Q15102); assay: PAFAH1B3 enzyme inhibitors, confirmation, biochemical, fluorescence polarization, human (AID 493032;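 active = average inhibition over triplicate runs above the hit cutoff set in the earlier primary screen, cut at about 25% in these data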;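 note: 0% = enzyme with DMSO and 100% = wells lacking PAFAH1B3 protein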); settings: recombinant PAFAH1B3, FP-Rh activity-based probe, at 3.39 µM, hits give high values
# [17] = molecular target: Platelet-activating factor acetylhydrolase (Homo sapiens) (UniProt Q13093); assay: pPAFAH (PLA2G7) enzyme inhibitors, confirmation, biochemical, fluorescence polarization, human (AID 463230;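 active = mean inhibition of the triplicate above the hit cutoff set for the earlier primary screen, cut at about 25% in these data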;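 note: 0% = enzyme with DMSO and 100% = wells lacking pPAFAH enzyme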); settings: recombinant pPAFAH, FP-Rh probe fluorescence polarization; at 3.39 µM; hits give high values
# [18] = molecular target: Protein-arginine deiminase type-4 (Homo sapiens) (UniProt Q9UM07); assay: human PAD4 inhibitors, confirmation, biochemical, fluorescence polarization (AID 488796;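 active = mean inhibition across replicates above the hit cutoff set by the earlier primary screen, cut at about 15% in these data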;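 note: inhibitors block active-site labeling by the probe so polarization falls; 0% = PAD4 with probe and DMSO and 100% = probe without PAD4 enzyme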); settings: recombinant PAD4, RCA probe fluorescence polarization; at 6.36 µM; hits give high values
# [19] = molecular target: Insulin-degrading enzyme (Homo sapiens) (UniProt P14735); assay: human IDE inhibitors in live cells, confirmation, fluorescence polarization, HEK cells, FAbetaB substrate (AID 435028;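 active = mean inhibition across triplicate wells above the cutoff set by the earlier primary insulin-degrading enzyme screen, cut at about 16% in these data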;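 note: 0% = DMSO wells and 100% = 60 µM reference IDE inhibitor Ii1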); settings: FAbetaB cleavage, at 5.59 µM, hits give high values
# [20] = cytotoxicity in HEK cells, cytotoxicity control for IDE inhibitor project, cell-based, luminescence (AID 449730; in the data active = inhibition above about 22%;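 note: 0% = vehicle wells and 100% = reference cytotoxic drug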); settings: HEK293 cytotoxicity, ATP luminescence; at 5.59 µM; hits give high values
# Nuclear receptor coactivator 2 (Homo sapiens), sequence (Q15596 whole entry, looked up, the tested form may be a part): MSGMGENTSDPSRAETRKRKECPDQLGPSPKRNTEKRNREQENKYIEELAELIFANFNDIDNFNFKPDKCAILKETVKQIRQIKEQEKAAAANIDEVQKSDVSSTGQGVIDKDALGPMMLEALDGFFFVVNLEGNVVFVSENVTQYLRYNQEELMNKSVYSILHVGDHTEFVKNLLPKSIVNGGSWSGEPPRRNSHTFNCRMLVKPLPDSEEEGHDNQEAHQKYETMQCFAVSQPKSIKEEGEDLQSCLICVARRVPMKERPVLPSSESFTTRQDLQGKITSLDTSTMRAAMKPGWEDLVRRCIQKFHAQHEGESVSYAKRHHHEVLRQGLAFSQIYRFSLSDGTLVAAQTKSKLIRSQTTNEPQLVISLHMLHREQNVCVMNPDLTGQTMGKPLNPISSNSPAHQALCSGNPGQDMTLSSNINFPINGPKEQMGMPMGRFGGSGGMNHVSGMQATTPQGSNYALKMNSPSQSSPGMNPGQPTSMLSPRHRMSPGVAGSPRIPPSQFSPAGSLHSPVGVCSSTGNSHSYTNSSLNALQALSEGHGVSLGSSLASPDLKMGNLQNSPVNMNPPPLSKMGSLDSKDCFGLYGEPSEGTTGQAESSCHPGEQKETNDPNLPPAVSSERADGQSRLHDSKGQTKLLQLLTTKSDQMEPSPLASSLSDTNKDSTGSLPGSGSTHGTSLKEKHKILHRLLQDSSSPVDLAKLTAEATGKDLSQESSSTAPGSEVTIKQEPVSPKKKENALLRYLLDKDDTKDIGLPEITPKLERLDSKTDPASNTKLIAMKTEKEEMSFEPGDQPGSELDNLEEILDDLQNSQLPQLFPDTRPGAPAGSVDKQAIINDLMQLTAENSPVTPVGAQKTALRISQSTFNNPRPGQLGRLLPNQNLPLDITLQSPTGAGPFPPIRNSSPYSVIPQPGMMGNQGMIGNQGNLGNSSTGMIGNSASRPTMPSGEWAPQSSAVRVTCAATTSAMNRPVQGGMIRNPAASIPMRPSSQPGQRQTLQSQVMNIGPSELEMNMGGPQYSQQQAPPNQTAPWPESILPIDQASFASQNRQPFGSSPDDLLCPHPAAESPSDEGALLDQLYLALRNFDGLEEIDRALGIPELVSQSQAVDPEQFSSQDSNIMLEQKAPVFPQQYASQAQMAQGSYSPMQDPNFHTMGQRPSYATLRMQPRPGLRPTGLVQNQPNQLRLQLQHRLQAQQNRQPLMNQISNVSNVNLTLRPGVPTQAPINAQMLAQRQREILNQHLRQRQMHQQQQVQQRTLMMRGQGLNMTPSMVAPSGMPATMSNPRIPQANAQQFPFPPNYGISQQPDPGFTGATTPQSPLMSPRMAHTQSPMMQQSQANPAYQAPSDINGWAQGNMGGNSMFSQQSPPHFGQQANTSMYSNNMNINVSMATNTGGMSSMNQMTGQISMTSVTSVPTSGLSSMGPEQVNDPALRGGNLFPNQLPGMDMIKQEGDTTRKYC
# Glutathione S-transferase omega-1 (Homo sapiens), sequence (P78417 whole entry, looked up): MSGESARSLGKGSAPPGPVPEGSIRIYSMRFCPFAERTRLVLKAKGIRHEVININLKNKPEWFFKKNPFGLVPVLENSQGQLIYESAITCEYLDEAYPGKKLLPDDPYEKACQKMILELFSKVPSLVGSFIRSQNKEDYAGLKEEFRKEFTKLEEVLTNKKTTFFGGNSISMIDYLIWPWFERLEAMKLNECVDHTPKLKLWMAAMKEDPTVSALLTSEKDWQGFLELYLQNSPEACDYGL
# Protein phosphatase methylesterase 1 (Homo sapiens), sequence (Q9Y570 whole entry, looked up, the tested form may be a part): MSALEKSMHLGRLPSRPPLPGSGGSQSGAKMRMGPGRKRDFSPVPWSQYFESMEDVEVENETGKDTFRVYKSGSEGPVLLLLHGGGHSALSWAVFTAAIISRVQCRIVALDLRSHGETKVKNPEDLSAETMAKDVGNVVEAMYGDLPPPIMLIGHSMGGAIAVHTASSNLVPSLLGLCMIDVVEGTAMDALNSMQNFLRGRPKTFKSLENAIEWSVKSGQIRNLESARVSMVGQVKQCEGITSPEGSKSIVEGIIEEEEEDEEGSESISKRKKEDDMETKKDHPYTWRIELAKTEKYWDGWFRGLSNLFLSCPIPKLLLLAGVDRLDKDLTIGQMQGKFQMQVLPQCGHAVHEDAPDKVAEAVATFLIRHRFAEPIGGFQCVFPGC
# Platelet-activating factor acetylhydrolase IB subunit alpha1 (Homo sapiens), sequence (Q15102 whole entry, looked up): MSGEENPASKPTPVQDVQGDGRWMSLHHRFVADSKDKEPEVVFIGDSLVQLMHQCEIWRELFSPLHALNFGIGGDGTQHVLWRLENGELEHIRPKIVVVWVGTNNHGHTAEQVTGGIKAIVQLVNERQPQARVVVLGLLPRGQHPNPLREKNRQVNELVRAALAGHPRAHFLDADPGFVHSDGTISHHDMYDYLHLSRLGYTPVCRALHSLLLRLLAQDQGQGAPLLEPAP
# Nuclear receptor coactivator 1 (Homo sapiens), sequence (Q15788 whole entry, looked up, the tested form may be a part): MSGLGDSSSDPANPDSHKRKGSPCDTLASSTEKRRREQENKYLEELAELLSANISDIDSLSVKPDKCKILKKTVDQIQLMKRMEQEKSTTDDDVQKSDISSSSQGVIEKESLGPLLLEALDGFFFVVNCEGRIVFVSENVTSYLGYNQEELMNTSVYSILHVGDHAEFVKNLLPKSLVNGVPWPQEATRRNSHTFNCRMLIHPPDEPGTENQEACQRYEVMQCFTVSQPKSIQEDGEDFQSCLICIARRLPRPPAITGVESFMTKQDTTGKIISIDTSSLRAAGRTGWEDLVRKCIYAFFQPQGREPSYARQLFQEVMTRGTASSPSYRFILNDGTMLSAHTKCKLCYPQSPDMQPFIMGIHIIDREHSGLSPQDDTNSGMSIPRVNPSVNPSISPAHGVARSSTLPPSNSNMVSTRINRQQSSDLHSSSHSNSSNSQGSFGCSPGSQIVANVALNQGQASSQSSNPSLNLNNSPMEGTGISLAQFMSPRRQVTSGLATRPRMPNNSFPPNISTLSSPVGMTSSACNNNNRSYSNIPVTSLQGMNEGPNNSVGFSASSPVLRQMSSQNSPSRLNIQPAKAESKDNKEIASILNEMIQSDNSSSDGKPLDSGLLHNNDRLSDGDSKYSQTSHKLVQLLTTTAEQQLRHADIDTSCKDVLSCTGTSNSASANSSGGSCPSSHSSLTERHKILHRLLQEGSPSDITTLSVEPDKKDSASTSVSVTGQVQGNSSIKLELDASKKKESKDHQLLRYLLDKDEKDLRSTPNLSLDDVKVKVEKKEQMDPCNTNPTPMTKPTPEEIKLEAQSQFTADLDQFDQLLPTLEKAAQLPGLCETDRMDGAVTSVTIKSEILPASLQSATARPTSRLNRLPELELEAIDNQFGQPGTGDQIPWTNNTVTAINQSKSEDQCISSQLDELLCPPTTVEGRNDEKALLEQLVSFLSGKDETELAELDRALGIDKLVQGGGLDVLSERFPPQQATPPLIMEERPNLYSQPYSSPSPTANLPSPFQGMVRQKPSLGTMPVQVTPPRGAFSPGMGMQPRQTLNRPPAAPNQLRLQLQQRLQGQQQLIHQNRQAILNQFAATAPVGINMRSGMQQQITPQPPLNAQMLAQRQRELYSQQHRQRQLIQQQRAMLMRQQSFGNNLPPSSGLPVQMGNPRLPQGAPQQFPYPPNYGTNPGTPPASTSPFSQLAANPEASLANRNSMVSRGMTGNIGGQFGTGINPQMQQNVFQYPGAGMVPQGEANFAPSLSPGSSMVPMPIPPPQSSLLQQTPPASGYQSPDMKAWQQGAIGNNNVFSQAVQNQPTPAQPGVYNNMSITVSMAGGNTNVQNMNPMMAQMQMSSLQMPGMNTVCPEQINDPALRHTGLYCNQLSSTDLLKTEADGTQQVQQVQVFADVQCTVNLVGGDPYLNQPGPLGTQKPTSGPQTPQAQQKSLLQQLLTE
# Steroidogenic factor 1 (Homo sapiens), sequence (Q13285 whole entry, looked up, the tested form may be a part): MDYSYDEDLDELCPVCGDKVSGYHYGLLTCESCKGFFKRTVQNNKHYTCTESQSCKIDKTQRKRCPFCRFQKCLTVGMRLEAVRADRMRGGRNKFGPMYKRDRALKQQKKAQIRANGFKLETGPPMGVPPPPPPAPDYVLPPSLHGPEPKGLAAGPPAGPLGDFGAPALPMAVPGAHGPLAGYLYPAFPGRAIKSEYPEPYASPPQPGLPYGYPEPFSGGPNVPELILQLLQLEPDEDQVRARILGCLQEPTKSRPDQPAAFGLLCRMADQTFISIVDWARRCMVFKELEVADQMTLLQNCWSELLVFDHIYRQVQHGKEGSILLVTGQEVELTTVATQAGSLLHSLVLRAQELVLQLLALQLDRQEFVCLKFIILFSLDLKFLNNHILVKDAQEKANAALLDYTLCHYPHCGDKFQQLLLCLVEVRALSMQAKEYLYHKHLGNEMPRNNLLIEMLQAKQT
# Nuclear receptor subfamily 5 group A member 2 (Homo sapiens), sequence (O00482 whole entry, looked up): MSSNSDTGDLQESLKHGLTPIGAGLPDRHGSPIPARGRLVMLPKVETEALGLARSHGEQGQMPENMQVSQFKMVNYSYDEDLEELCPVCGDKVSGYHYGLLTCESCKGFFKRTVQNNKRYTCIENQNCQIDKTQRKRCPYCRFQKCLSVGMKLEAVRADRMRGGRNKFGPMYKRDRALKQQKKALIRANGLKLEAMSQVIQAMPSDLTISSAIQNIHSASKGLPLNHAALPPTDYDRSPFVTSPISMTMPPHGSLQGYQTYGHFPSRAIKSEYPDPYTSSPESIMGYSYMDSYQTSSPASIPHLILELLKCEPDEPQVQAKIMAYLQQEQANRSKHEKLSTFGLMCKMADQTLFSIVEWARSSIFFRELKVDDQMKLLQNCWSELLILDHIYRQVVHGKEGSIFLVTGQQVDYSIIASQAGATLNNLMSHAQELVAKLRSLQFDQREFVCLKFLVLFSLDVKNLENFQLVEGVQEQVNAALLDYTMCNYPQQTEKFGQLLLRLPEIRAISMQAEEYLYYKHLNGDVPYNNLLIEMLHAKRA
smiles,measurement,setting,value
COc1ccc(/C=C2\CN(Cc3ccccc3)C/C(=C\c3ccc(OC)c(O)c3)C2=O)cc1O,inhibition,[1],-5.14%
same,inhibition,[2],59.2% (active)
same,inhibition,[3],0.48%
same,inhibition,[4],12.4%
same,inhibition,[5],73.1% (active)
same,inhibition,[6],22.9%
COC(=O)N1C(=O)[C@](c2ccccc2)(C2CCCC2)N1C(=O)OC,inhibition,[1],86.9% (active)
same,inhibition,[5],-1.09%
same,inhibition,[6],-4.92%
CCCOc1ccc(/C=N/NC(=S)Nc2ccccc2[N+](=O)[O-])c(O)c1,inhibition,[1],27.9% (active)
same,inhibition,[5],74.5% (active)
same,inhibition,[6],84% (active)
COc1cccc(-c2nc(NC(C)C)c3ccccc3n2)c1O,inhibition,[1],23.6%
same,inhibition,[7],21.2%
same,inhibition,[8],46.5% (active)
same,inhibition,[9],57% (active)
same,inhibition,[10],-1.3%
CCCCn1c(NS(=O)(=O)c2ccccc2)c(S(=O)(=O)c2ccc(C)cc2)c2nc3ccccc3nc21,inhibition,[1],11.6%
same,inhibition,[7],15.2%
same,inhibition,[8],19.7%
same,inhibition,[9],24.9%
same,inhibition,[10],-6.99%
COc1cc(OC)c2cc(C(=O)N/N=C/c3cccc(OC)c3O)[nH]c2c1,inhibition,[1],39.4% (active)
same,inhibition,[11],17.7%
same,inhibition,[4],6.13%
CCOC(=O)c1c(NC(=O)c2ccc(S(=O)(=O)N(C)CC3CCCO3)cc2)sc2c1CC(C)(C)NC2(C)C (centres undefined),inhibition,[12],4.04%
Fc1ccc2[nH]c3c(N4CCN(c5ccccc5)CC4)ncnc3c2c1,inhibition,[1],26.3% (active)
same,inhibition,[11],2.85%
same,inhibition,[4],15.6%
COC(=O)c1ccc(CSc2nncn2N)cc1,inhibition,[12],1.78%
O=C(c1[nH]ncc1-c1ccc(Cl)cc1)C1CO1 (centres undefined),inhibition,[12],79.6% (active)
same,inhibition,[13],57.3% (active)
same,inhibition,[14],7.58% (active)
same,inhibition,[15],34.3% (active)
CC(C)(C)n1cnnc1Sc1ccc([N+](=O)[O-])cn1,inhibition,[12],28.1%
O=C1Nc2c(Br)cc(Br)cc2C1(O)N1CCOCC1 (centres undefined),inhibition,[12],25.2%
same,inhibition,[16],8.59%
O=C(Cn1c(-c2ccccn2)nc2ccccc21)NCCN1CCOCC1,inhibition,[12],6.3%
Cc1ccc(C(=O)N/N=C/c2sc(=O)n(Cc3cccc(C(=O)O)c3)c2Cl)cc1,inhibition,[12],48.3% (active)
O=C(OCC(=O)N1CCCC1=O)c1cc(S(=O)(=O)N2CCOCC2)ccc1Cl,inhibition,[12],1.2%
NNC(=O)c1oc2nc(-c3ccccc3)cc(-c3ccco3)c2c1N,inhibition,[12],3.35%
same,inhibition,[17],18.2%
COC(=O)CCCC1=CC2=CC(=O)C(C)(OC(=O)c3cccs3)C(=O)C2=CN1CC1CC1 (centres undefined),inhibition,[12],30.3%
same,inhibition,[18],1.6%
Cc1ccc(SCC2=NNC(=O)C2)cc1,inhibition,[12],11.5%
O=c1cc(CCl)nc2scc(-c3ccccc3)n12,inhibition,[12],96.3% (active)
COC(=O)CCCC1=CC2=C(c3ccccc3)C(=O)C(C)(OC(=O)C3CCCC3)C(=O)C2=CN1c1ccc(OC)cc1 (centres undefined),inhibition,[12],16.9%
COC1=C(N2CCOCC2)C(=O)c2ccccc2C1=O,inhibition,[12],28.9%
COc1ccc(C(C(=O)NC2CCCCC2)N(C(=O)CCl)c2ccccc2Cl)cc1 (centres undefined),inhibition,[12],45% (active)
CC1=CC(C)(C)Nc2ccc(OC(=O)CN3C(=O)C4CCCCC4C3=O)cc21 (centres undefined),inhibition,[12],1.06%
same,inhibition,[19],29.8% (active)
same,inhibition,[20],75% (active)
same,inhibition,[5],-22.9%
same,inhibition,[6],27.4%
C=CCNC(=O)c1ccccc1SCc1c(C)noc1C,inhibition,[12],3.92%
O=C(Nc1cc(N2CCOCC2)ncn1)NC1(C(F)(F)F)Oc2ccc(Cl)cc2O1 (centres undefined),inhibition,[12],8.59%
O=S(=O)(O)Oc1c[nH]c2ccccc12,inhibition,[12],51.2% (active)
CCCc1nc2ccccc2c(=O)n1/N=C/c1ccc(O)c(O)c1,inhibition,[12],3.52%
CCC1(CC)Cc2ccccc2-c2nc(CCl)[nH]c(=O)c21,inhibition,[12],94% (active)
Oc1c(C=Nc2cccc3nsnc23)ccc2ccccc12,inhibition,[12],69.9% (active)
same,inhibition,[18],-54.5%
O=C(Cc1cc(=O)[nH][nH]1)N/N=C/c1ccccc1[N+](=O)[O-],inhibition,[12],5.98%
O=C(O)c1cccc(NC(=S)N/N=C/c2c[nH]c3ccccc23)c1,inhibition,[12],54.5% (active)
CC(=O)N(C1=C(Cl)C(=O)c2ccccc2C1=O)c1ccc(C(=O)O)cc1,inhibition,[12],77.8% (active)
same,inhibition,[19],164% (active)
same,inhibition,[20],14.1%
same,inhibition,[16],25.6% (active)
O=C(CCl)Nc1cccc(CP(=O)(c2ccccc2)c2ccccc2)c1,inhibition,[12],90.4% (active)
O=C(CCl)NNc1cccc(Cl)n1,inhibition,[12],50% (active)

# — PubChem BioAssay
